IL-1B inflam inh: blocks inflammasome-driven IL-1 beta release; THP-1 LPS/ATP IL-1B secretion, AlphaLISA, 16 h; stronger effect = lower value; actives 4.7% (n = 360,000); activity change, % at 57.5 µM; AID 743279; in the data active = activity change below about -50%; inconclusive = mostly about -30% to -49%
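Secreted IL-1B measured by AlphaLISA bead assay after 16 h compound exposure of THP-1 cells; compounds (final up to 57.5 uM) added 1 h before LPS (250 ng/mL) and ATP (1.25 mM) stimulation; lower signal means less secretion.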
TDP1 cell noCPT: qHTS for Inhibitors of human tyrosyl-DNA phosphodiesterase 1 (TDP1): qHTS in cells in absence of CPT. DT40 Tdp1-/- hTDP1 cells, no CPT, ATP luminescence, 48 h. Potency, µM (doses to about 46.2 µM), without a hit: at the top dose activity change, negative = growth inhibition, hits mostly inhibitors. actives 15% (n = 420,000). AID 686978, 2013; note: potency is the fitted concentration of half-maximal effect; nearly all actives have a fitted effect of over 55% in size
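Growth of hTDP1-complemented DT40 Tdp1-knockout cells is measured by ATP luminescence after at least 48 hr compound exposure at 37 °C, with DMSO substituting for the 20 nM CPT used in the parallel screen.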
HT1080 IDH1KD tx: toxicity to HT-1080 IDH1 knockdown cells (counter line) | AID 686971 | Potency, µM (top dose mostly 46.1 µM), for the others: at the top dose activity, negative = toxicity, most hits filed as cytotoxic | HT-1080 IDH1 knockdown viability, ATP luminescence, 48 h | actives 2% (n = 360,000);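 note: potency is the fitted concentration of half-maximal effect; 0% = DMSO wells and -100% = cell-free medium wells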
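% activity derives from luminescence (CellTiter-Glo), normalised to DMSO and no-cell wells. HT-1080-IDH1KD cells, 750/well, had 48 h compound exposure at 37 °C.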
HT1080NT lethal: kills 2HG-producing HT-1080-NT fibrosarcoma cells | HT-1080-NT fibrosarcoma viability, CellTiter-Glo ATP luminescence, 48 h | Potency, µM (highest dose often 46.1 µM), for the others: at the highest dose activity, negative = less viability, usual class: cytotoxic | actives 1.6% (n = 360,000) | AID 686970;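 note: NT is the 2HG producing partner of a matched IDH1 knockdown line; potency is the fitted concentration of half-maximal effect; 0% = DMSO-treated cells and -100% = media-only wells without cells; nearly all actives have a fitted effect of over 55% in size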
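HT-1080-NT; 750 cells/well; 5% FBS RPMI; 48 h compound, 37 degrees C; CellTiter-Glo luminescence; curve fitting and curve-class assignment.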
DT40 TDP1 CPT: DT40-hTDP1 cell growth loss with CPT | chicken DT40 Tdp1-/-;hTDP1 cells + 20 nM CPT, ATP luminescence, 48 h | Potency, µM (doses to about 46.2 µM), for inactives: at the highest dose activity change, negative = growth inhibition, most hits filed as inhibitors | actives 12% (n = 420,000) | AID 686979; note: potency is the fitted concentration of half-maximal effect; nearly all actives have a fitted effect of over 55% in size
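Cell growth measured by CellTiter-Glo luminescence after a minimum 48 h, 37 C compound exposure with 20 nM CPT in Tdp1-knockout DT40 cells stably expressing hTDP1, seeded 400/well; qHTS titration format.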
Numbers without * were called inactive; [ ] = remark or other dose. This is a sample that favours compounds with a hit; in the whole collection about 19% have one here. Unless noted, calls come from the whole dose curve; as a rule, active = well fitted curve in the direction sought with a large enough effect; inconclusive = small, poorly fitted or top-dose-only effect, or another doubt; inactive = no such curve, though single readings can be large; an effect the other way counts as inactive or inconclusive. Unless noted, % is set by controls: 0 for no effect and ±100 for the full control effect.

`CCN1C=CC2=C(C#N)C(N)C(C#N)(C#N)C(c3ccccc3C(F)(F)F)C2C1` (stereo not drawn) gave IL-1B inflam inh -8, TDP1 cell noCPT 23µM*, HT1080 IDH1KD tx -10%, HT1080NT lethal -4% and DT40 TDP1 CPT inconclusive.
Screening COC(=O)[C@H](Cc1ccccc1)NCCCn1cnc(C(=O)Nc2ccc(C)c(C)c2)n1 returned IL-1B inflam inh 2, TDP1 cell noCPT 18µM*, HT1080 IDH1KD tx -1%, HT1080NT lethal -4% and DT40 TDP1 CPT inconclusive.
`CCc1nnc(NC(=O)CCc2ccccc2OC)s1` gave IL-1B inflam inh -1, TDP1 cell noCPT -11%, HT1080 IDH1KD tx 1%, HT1080NT lethal 0% and DT40 TDP1 CPT 10%.
For Cc1ccc(S(=O)(=O)NC2=NCCC2)cc1 the results were IL-1B inflam inh 27, TDP1 cell noCPT -21%, HT1080 IDH1KD tx 7%, HT1080NT lethal 5% and DT40 TDP1 CPT -1%.
For Cc1cc(C)c2c(n1)SCC(=O)N2CC(=O)Nc1ccc(F)cc1 the results were IL-1B inflam inh 0, TDP1 cell noCPT -5%, HT1080 IDH1KD tx 7%, HT1080NT lethal 6% and DT40 TDP1 CPT 5%.
`CCOC(=O)c1c(NC(=O)c2ccc(C)cc2)sc2c1CCCCC2` gave TDP1 cell noCPT 5% and DT40 TDP1 CPT 10%.
CCOC(=O)C1CCN(C(=O)c2[nH]c3ccc(OC)cc3c2C)CC1 was read as IL-1B inflam inh 20, TDP1 cell noCPT -11%, HT1080 IDH1KD tx 7%, HT1080NT lethal 13% and DT40 TDP1 CPT -18%.
Screening CC1CCCCN1C(=O)CSc1c2c(nc3cc(Cl)ccc13)CCCC2 (stereo not drawn) returned TDP1 cell noCPT 18µM* and DT40 TDP1 CPT inconclusive.
`COc1ccc2oc(C(=O)OCC(=O)NC3CCS(=O)(=O)C3)c(C)c2c1` (stereo not drawn) gave IL-1B inflam inh 3, TDP1 cell noCPT -17%, HT1080 IDH1KD tx -2%, HT1080NT lethal -1% and DT40 TDP1 CPT 6%.
COc1ccc(C2CC(=O)Oc3cc(O)ccc32)cc1 (stereo not drawn) was read as IL-1B inflam inh 10, TDP1 cell noCPT -5%, HT1080 IDH1KD tx 10%, HT1080NT lethal 7% and DT40 TDP1 CPT 14%.
Screening CCC1(CC)Cc2ccccc2C(=O)N1 returned IL-1B inflam inh 6, TDP1 cell noCPT -1%, HT1080 IDH1KD tx 13%, HT1080NT lethal 11% and DT40 TDP1 CPT 3%.
For c1ccc(-c2csc(Nc3cccnc3)n2)nc1 the results were IL-1B inflam inh -2, TDP1 cell noCPT inconclusive, HT1080 IDH1KD tx inconclusive, HT1080NT lethal -14% and DT40 TDP1 CPT inconclusive.
For CN1C(=O)C(O)(C2COC(C)(C)CC2=O)c2ccccc21 (stereo not drawn) the results were IL-1B inflam inh 32, TDP1 cell noCPT 9.2µM*, HT1080 IDH1KD tx 17%, HT1080NT lethal 18% and DT40 TDP1 CPT 15µM*.
COC(=O)c1ccc(CNCC(=O)Nc2ccc(C(=O)OC)cc2)cc1 was read as IL-1B inflam inh 19, TDP1 cell noCPT 10%, HT1080 IDH1KD tx -2%, HT1080NT lethal 0% and DT40 TDP1 CPT inconclusive.
`CC1=C(C(=O)Nc2cccc(C(=O)NC3CCCCC3C)c2)SCCO1` (stereo not drawn) gave IL-1B inflam inh -1, TDP1 cell noCPT inconclusive, HT1080 IDH1KD tx -1%, HT1080NT lethal 19% and DT40 TDP1 CPT 16µM*.
Screening C[n+]1c(/C=C/c2ccc(O)cc2)ccc2ccccc21 returned IL-1B inflam inh inconclusive, TDP1 cell noCPT 18µM*, HT1080 IDH1KD tx -5%, HT1080NT lethal -7% and DT40 TDP1 CPT inconclusive.
For CCCN=C1N/C(=C\c2ccco2)C(=O)N1c1ccccc1 the results were IL-1B inflam inh -17, TDP1 cell noCPT -16%, HT1080 IDH1KD tx 0%, HT1080NT lethal 1% and DT40 TDP1 CPT inconclusive.
For CSCCC(NC(=O)COc1ccccc1)C(=O)N(C)CC(=O)Nc1ccc(Cl)cc1 (stereo not drawn) the results were IL-1B inflam inh -19, TDP1 cell noCPT inconclusive, HT1080 IDH1KD tx -8%, HT1080NT lethal -11% and DT40 TDP1 CPT inconclusive.
Cc1ccc2c(c1)CCC2=O was read as TDP1 cell noCPT inconclusive and DT40 TDP1 CPT 12%.
For CCC(=O)c1ccc2c(c1)N(CCCN1CCN(CCO)CC1)c1ccccc1S2 the results were TDP1 cell noCPT 4.7µM* and DT40 TDP1 CPT 3µM*.
`O=[N+]([O-])c1ccccc1/C=N\Nc1nccs1` gave IL-1B inflam inh -2, TDP1 cell noCPT 29%, HT1080 IDH1KD tx 1%, HT1080NT lethal 7% and DT40 TDP1 CPT 15%.
For O=C(ONc1ccc(N=NC(=O)c2ccccc2O)cc1)c1ccccc1 the results were IL-1B inflam inh 39, TDP1 cell noCPT 6.5µM*, HT1080 IDH1KD tx 1.8µM*, HT1080NT lethal 2.3µM* and DT40 TDP1 CPT 7.3µM*.
For CCC1CN(CCNC(=O)C2CCCCN2C)Cc2cc(OC)ccc2O1 (stereo not drawn) the results were TDP1 cell noCPT -7% and DT40 TDP1 CPT 4%[9.04 µM].
Screening CCCC[C@H]1COCCS(=O)(=O)N1Cc1ccc(Br)cc1 returned IL-1B inflam inh -16, TDP1 cell noCPT inconclusive, HT1080 IDH1KD tx 2%, HT1080NT lethal 0% and DT40 TDP1 CPT inconclusive.
`O=c1[nH]c2ccc(NCc3ccc(-c4ccc(Br)cc4)o3)cc2[nH]1` gave TDP1 cell noCPT -20% and DT40 TDP1 CPT -11%.
`NS(=O)(=O)c1cccc(NC(=O)c2cc(-c3cccs3)nc3ccccc23)c1` gave IL-1B inflam inh -18, TDP1 cell noCPT 15µM*, HT1080 IDH1KD tx 0%, HT1080NT lethal -18% and DT40 TDP1 CPT 21µM*.
`Nc1ncnc2c1c(I)cn2C1OC(CO)C(O)C1O` (stereo not drawn) gave TDP1 cell noCPT 0.28µM* and DT40 TDP1 CPT 0.49µM*.
c1ccc(-c2nc(NCCCn3ccnc3)c3ccccc3n2)cc1 was read as IL-1B inflam inh -73*, TDP1 cell noCPT -18%, HT1080 IDH1KD tx -11%, HT1080NT lethal -6% and DT40 TDP1 CPT 1%.
